# FLuc counter: inhibits or activates purified firefly luciferase, miR-21 counter-screen; P08659; purified FLuc, Km substrates, luminescence inhibition; Potency, µM (highest dose often 57.5 µM), for the others: top-dose activity change, negative = inhibition, most hits filed as inhibitors; 6.9% of 360,000 active; AID 588342;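 further: plate controls were vehicle for no effect and reference inhibitor for full effect; nearly all actives have a fitted effect of over 55% in size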
# Target sequence (P08659 whole entry, looked up): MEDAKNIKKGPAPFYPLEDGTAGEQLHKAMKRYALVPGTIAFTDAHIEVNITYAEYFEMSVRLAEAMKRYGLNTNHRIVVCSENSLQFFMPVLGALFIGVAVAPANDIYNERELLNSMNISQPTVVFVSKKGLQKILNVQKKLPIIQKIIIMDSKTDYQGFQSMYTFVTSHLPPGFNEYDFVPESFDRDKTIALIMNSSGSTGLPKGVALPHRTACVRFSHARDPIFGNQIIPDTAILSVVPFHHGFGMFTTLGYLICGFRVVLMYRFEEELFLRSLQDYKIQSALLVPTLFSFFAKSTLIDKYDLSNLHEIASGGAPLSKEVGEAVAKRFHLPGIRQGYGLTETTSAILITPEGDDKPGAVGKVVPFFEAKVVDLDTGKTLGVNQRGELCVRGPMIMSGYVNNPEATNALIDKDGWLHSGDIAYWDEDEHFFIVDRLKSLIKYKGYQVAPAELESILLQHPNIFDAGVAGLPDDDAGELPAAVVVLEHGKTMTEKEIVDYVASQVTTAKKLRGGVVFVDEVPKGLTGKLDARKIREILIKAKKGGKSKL
#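 Purified P. pyralis luciferase, 10 nM final, with Km-level 10 uM D-luciferin and 10 uM ATP in 50 mM Tris acetate pH 7.5, 10 mM Mg acetate, 0.01% Tween-20, 0.05% BSA; 6-point qHTS titration about 60 µM downward; luminescence read.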
# NPC1 prom act: activators of NPC1 promoter. Huh7 NPC1 promoter luciferase reporter, 24 h. Potency, µM (doses to about 9.22 µM), inactives show top-dose activation, most hits filed as activators. 2.4% of 320,000 active. AID 485313; further: % of control where 0% means no effect; nearly all actives have a fitted effect of over 60% in size
#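 Compounds in DMSO were transferred onto Huh7 NPC1-luciferase reporter cells pre-incubated 2 h; after 24 h at 37 °C, Amplite reagent was dispensed and luminescence recorded 10 min later.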
# Rab9 promoter act: activators of Rab9 promoter. 2.8% of 320,000 active. Potency, µM (doses to about 9.22 µM), for the others: top-dose activation, negative = inhibition, most hits filed as activators. Huh7 Rab9 promoter-luciferase reporter, luminescence, 24 h; further: % of control where 0% means no effect; nearly all actives have a fitted effect of over 60% in size
#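 Quantitative HTS format; Huh7 Rab9-luciferase reporter cells (1500/well) receive compound 2 h post-plating, incubate 24 h at 37 °C, then get luciferase reagent for 10 min before luminescence reading.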
# ELG1 genotoxic: genotoxicity induction in ELG1-luciferase HEK293T cells | Potency, µM (top dose mostly 46 µM), for inactives: top-dose activity change, positive = activation, most hits filed as activators | 1.3% of 330,000 active | HEK293T ELG1-luciferase reporter, luminescence, 16 h; further: % of control where 0% means no effect; nearly all actives have a fitted effect of over 60% in size
#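 Reporter readout depends on ELG1 protein level, which increases with genetic stress. After 16 hr compound exposure at 37 °C, luciferase activity was quantified using ONE-Glo.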
# ELG1 repair inh: ELG1-dependent DNA repair inhibition; HEK293T ELG1-luciferase reporter, luminescence, 16 h; DNA damage induced by 5-fluorouridine; Potency, µM (series often up to 46.1 µM), inactives show at the top dose activity change, negative = inhibition, usual class: inhibitors; AID 504467; 2.3% of 330,000 active; further: on the % scale 0 is the no-effect control and ±100 the full control effect; nearly all actives have a fitted effect of over 55% in size
#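 Luminescence from the luciferase reporter, measured 30 min after ONE-Glo reagent at room temperature, was the read-out. Beforehand, 2,000 cells per well were exposed for 16 hr at 37 °C to 5-fluorouridine together with compound or vehicle.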
# SMN2 splice enh: enhancers of SMN2 splice variant expression; HEK293 SMN2-luciferase splicing reporter, luminescence, 30-36 h; Potency, µM (doses to about 46.1 µM), for the others: at the highest dose activity change, positive = activation, usual class: activators; 2.8% of 210,000 active; AID 1458; further: % of control where 0% means no effect; nearly all actives have a fitted effect of over 55% in size
#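 qHTS luciferase splicing reporter: luminescence rises when SMN2 exon 7 is included in transfected HEK293 cells. Compound exposure lasted 30-36 h at 37C, with 4.5 mM final sodium butyrate as control, followed by a ONE-Glo read.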
# * marks the source's active call; other numbers are inactive results; ? = inconclusive; . = no result given; [ ] = remark or other dose. Hits are enriched below; roughly 9.3% of the tested compounds scored in any of these assays. The call rests on the fitted dose curve; in most records, active means well fitted curve in the direction sought with a large enough effect; inconclusive means small, poorly fitted or top-dose-only effect, or another doubt; inactive means no such curve, though single readings can be large; an effect the other way counts as inactive or inconclusive. Potency means the concentration at half of the fitted maximal effect.
SMILES,FLuc counter,NPC1 prom act,Rab9 promoter act,ELG1 genotoxic,ELG1 repair inh,SMN2 splice enh
c1ccn2cc(CSC3=NCCS3)nc2c1,19µM*,?,?,?,?,?
CS(=O)(=O)N1CCN(C(=O)c2cc(-c3cccs3)nc3ccccc23)CC1,?,3%,6%,-1%,16µM*,1%
CCCc1ccc(OCc2ccc(C(=O)NN)o2)c(OC)c1,-16%,2.2µM*,?,12%,?,.
COc1ccc2oc(=O)c(C(=O)Nc3cccc(C)c3)cc2c1,3µM*,4µM*,1.6µM*,8.2µM*,?,.
CC(C)CN1CC[C@@]2(CCCN(C(=O)c3cc(C(F)(F)F)cc(C(F)(F)F)c3)C2)C1,.,.,.,.,.,-11%
C/C(=N\NC(=O)c1c(Cl)c(C)nn1C)c1cccc(NC(=O)c2cccc(F)c2)c1,11µM*,2%,16%,-17%,?,.
CCc1ccc(C(=O)COC(=O)c2cccs2)cc1,0.19µM*,2.5µM*,1.4µM*,4.5µM*,?,-11%
O=C(NCC1CCCO1)C(c1ccncc1)N(Cc1cccs1)C(=O)CN1C(=O)c2ccccc2S1(=O)=O (configuration not stated),13µM*,-3%,-4%,10%,-6%,.
O=C(c1c[nH]c2ccccc12)N1CCN(Cc2ccccc2)CC1,21µM*,-3%,4%,-5%,-6%,-18%
O=C(Nc1ccc(F)cc1)N(CCCN1CCOCC1)Cc1cc2cc3c(cc2[nH]c1=O)OCCO3,4%,-15%,1%,-1%,?,-53%
N#C/C(=C/c1ccc(N2CCCCCC2)o1)c1cccc(F)c1,5.4µM*,3.5µM*,4µM*,5.8µM*,?,13µM*
N#C/C(=C\N1CCOCC1)c1ccccc1,-1%,-3%,0%,-2%,18%,-20%
CC(C)(C)c1csc(NC(=O)c2ccncc2)n1,?,-7%,-6%,-5%,?,-64%
Cc1cc(=O)[nH]c(SCc2cn3ccccc3n2)n1,-10%,1%,-3%,4%,?,18%
Cc1nnc(SCC(=O)c2cc(C)n(-c3ccc4c(c3)OCO4)c2C)s1,24µM*,25%,?,?,?,.
C/C(=N\Nc1cc(N2CCCCC2)nc(C)n1)c1ccc(Br)cc1,4%,-11%,-13%,-17%,16µM*,.
CC(=O)Oc1ccc(C(=O)Nc2cc(C)on2)cc1,15µM*,?,?,?,?,.
COc1ccc(CN(C(=O)CSc2nnc(-c3ccc(F)cc3)o2)c2ccc(F)cc2)cc1,1%,-1%,7%,-4%,?,-25%
CCOc1ccc(CCNC(=O)COC(=O)c2cc(S(=O)(=O)N3CCOCC3)ccc2F)cc1OCC,2%,-2%,-1%,3%,18%,.
CCOc1ccc2noc3c2c1C(=O)c1ccccc1-3,-9%,8%,-2%,0%,?,15%
Fc1ccccc1NC(=S)Nc1ccc(Br)cc1,?,-4%,2%,0%,-6%,.
Cc1nc(C)c(-c2ccc(SCC(=O)Nc3cccc(Cl)c3)nn2)s1,?,-19%,-19%,-3%,?,.
COc1ccccc1C(=O)COC(=O)COc1cccc2c1OC(C)(C)C2,4.8µM*,2µM*,2.5µM*,9.2µM*,?,.
COCCNc1nc(C)cc(-c2cc(-c3ccc(Cl)cc3)on2)n1,15µM*,10%,0%,0%,13%,.
CCOc1nc(C)ccc1-c1noc(-c2cccnc2)n1,?,18%,1%,20%,?,.
SMILES,FLuc counter,NPC1 prom act,Rab9 promoter act,ELG1 genotoxic,ELG1 repair inh,SMN2 splice enh
Nc1[nH]nc2nc3ccccc3cc12,-13%,2%,1%,3%,25%,8%
COCCn1c(SCC(=O)N2CCCCC2)nc2c([nH]c3ccccc32)c1=O,-1%,4%,3%,-12%,16µM*,.
CCc1ccc(NC(=O)c2c(C(=O)Nc3ccccc3)sc3nc(C)cc(=O)n23)cc1,-6%,-5%,4%,4%,2%,-14%
CC(=O)c1ccc(NC(=O)CSc2nccn2C)cc1,-8%,22%,11%,13%,?,.
C=CCOC(=O)C1=C(C)NC(=O)NC1c1ccc2c(c1)OCO2 (configuration not stated),5%,-2%,-5%,2%,15%,.
CC(=O)Nc1ccc(C)cc1-c1nc2ccccc2n(CC(=O)Nc2cc(Cl)ccc2C)c1=O,-1%,.,.,.,.,.
CC(=O)c1ccc(NCC2COc3ccccc3O2)c([N+](=O)[O-])c1 (configuration not stated),17µM*,2.8µM*,1.1µM*,?,?,5.6µM*
COc1ccc(/C=C2\N=C(c3ccccc3Cl)NC2=O)cc1,1.7µM*,-30%,-16%,4%,?,.
CN1C(=O)C(Cc2c[nH]c3ccccc23)NC1=S (configuration not stated),.,.,.,.,.,13µM*
c1ccc(CC2CCN(c3nnnn3-c3ccccc3)CC2)cc1,5%,1%,0%,12%,-5%,-67%
COc1ccc(S(=O)(=O)N(C)c2ccc(C(=O)NCc3ccccn3)cc2)cc1,0%,-1%,6%,-6%,-19%,.
O=C(O/N=C(/c1ccccc1)c1ccncc1)c1ccc(F)cc1,-5%,-5%,-2%,-3%,3%,-20%
Cc1cccc(NC(=O)C(NS(=O)(=O)c2ccc3c(c2)oc(=O)n3C)C(C)C)c1 (configuration not stated),3%,.,.,.,.,10%
O=C1NC(=S)S/C1=C/c1ccc(OC(=O)c2ccco2)cc1,7.6µM*,19%,?,1%,?,.
Cc1ccc(N=C2CCCN2Cc2ccccc2)c(C#N)c1,24µM*,3%,13%,-1%,12%,-3%
CC1CCCCN1C(=O)c1cc(-c2ccc(Br)cc2)on1 (configuration not stated),?,.,.,.,.,8%
CC(C)/C=C1\CC/C(=C\c2ccc(N(C)C)cc2)C1=O,0.95µM*,3.5µM*,?,9.2µM*,?,?
COc1ccc2c(c1)CCCC21NC(=O)N(CC(=O)N2CC(C)OC(C)C2)C1=O (configuration not stated),.,.,.,-2%,7%,.
CCc1ccc(C(=O)Nc2nc3ccccc3[nH]2)cc1,0.11µM*,0.1µM*,?,?,?,.
CC1CC(C)CN(c2ccc(C(=O)NCc3ccc4c(c3)OCO4)cc2[N+](=O)[O-])C1 (configuration not stated),-2%,-3%,13%,0%,-29%,-8%
CC(C)c1nn2c(=O)cc(COC(=O)C3CCCCC3)nc2s1,24µM*,.,.,.,.,.
COc1ccc(N2CC(NC(=O)c3ccc(S(=O)(=O)N4CCCCC4)cc3)CC2=O)cc1OC (configuration not stated),-10%,.,.,.,.,.
Cc1cc2nc(-c3ccc(SCC(=O)N4CCN(C(=O)c5ccco5)CC4)nc3)[nH]c2cc1C,0.48µM*,3.5µM*,3.5µM*,-5%,?,7.9µM*
